Data: PubChem BioAssay AID1159580 (chemical genetic matrix, 2015)
Among all 5,500 compounds or so, about 2,000 (36%) were called active. Not shown: some 18% with an inconclusive outcome. Some of the results follow. Unmarked numbers belong to inactive results. Cut-off read from the data, not from the text of the source: active = normalized growth mostly below about 0.91 (no sharp cut-off); inconclusive = no clear call, values can overlap the other calls; inactive = mostly above about 0.92.

Assay: chemical genetic growth profiling, strain panel (AID 1159580);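 note: tested at 20 µM; growth read once vehicle control cultures reached saturation at 30 °C; 1 = growth at the plate median or of vehicle wells; lower values mean less growth of the strain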
Conditions: growth OD
[1] = S. cerevisiae deletion strains, locus YAL013W, strain DEP1, stronger effect = lower value
[2] = S. cerevisiae deletion strains, locus YBR229C, strain ROT2, stronger effect = lower value
[3] = S. cerevisiae deletion strains, locus YDL101C, strain DUN1, stronger effect = lower value
[4] = S. cerevisiae deletion strains, locus YDL134C, strain PPH21, stronger effect = lower value
[5] = S. cerevisiae deletion strains, locus YGR078C, strain PAC10, stronger effect = lower value
[6] = S. cerevisiae deletion strains, locus YJR043C, strain POL32, stronger effect = lower value
[7] = S. cerevisiae deletion strains, locus YKL190W, strain CNB1, stronger effect = lower value
[8] = S. cerevisiae deletion strains, locus YLR039C, strain RIC1, stronger effect = lower value
[9] = S. cerevisiae deletion strains, locus YMR307W, strain GAS1, stronger effect = lower value

Work on `O=C(c1cccc([N+](=O)[O-])c1)c1cc2cc(Br)cc(Br)c2o1` yielded a normalized growth [1] of 0.993, a normalized growth [2] of 0.997 and a normalized growth [3] of 1.01. It also gave a normalized growth [4] of 0.994, a normalized growth (S. cerevisiae deletion strains, locus YDR150W, strain NUM1, stronger effect = lower value) of 0.952 and a normalized growth (S. cerevisiae deletion strains, locus YEL061C, strain CIN8, stronger effect = lower value) of 0.983. It also gave a normalized growth [5] of 0.989, a normalized growth (S. cerevisiae deletion strains, locus YGR229C, strain SMI1, stronger effect = lower value) of 1 and a normalized growth (S. cerevisiae deletion strains, locus YHR030C, strain SLT2, stronger effect = lower value) of 0.837. The normalized growth (S. cerevisiae deletion strains, locus YHR087W, strain rtc3, stronger effect = lower value) was 0.981, the normalized growth [6] was 0.997 and the normalized growth (S. cerevisiae deletion strains, locus YJR075W, strain HOC1, stronger effect = lower value) was 0.975. The normalized growth [7] was 0.996, the normalized growth [8] was 0.954 and the normalized growth (S. cerevisiae deletion strains, locus YLR058C, strain SHM2 (second series), stronger effect = lower value) was 0.994. The normalized growth (S. cerevisiae deletion strains, locus YLR085C, strain ARP6, stronger effect = lower value) was 0.847, the normalized growth (S. cerevisiae deletion strains, locus YLR262C, strain YPT6, stronger effect = lower value) was 0.974 and the normalized growth (S. cerevisiae deletion strains, locus YML094W, strain GIM5, stronger effect = lower value) was 0.988. The normalized growth (S. cerevisiae deletion strains, locus YMR219W, strain ESC1, stronger effect = lower value) was 0.994, the normalized growth (S. cerevisiae deletion strains, locus YMR263W, strain SAP30, stronger effect = lower value) was 0.96 and the normalized growth [9] was 0.864. For the same compound, the normalized growth (S. cerevisiae deletion strains, locus YNL153C, strain GIM3, stronger effect = lower value) was 0.988, the normalized growth (S. cerevisiae deletion strains, locus YNL298W, strain CLA4 (second series), stronger effect = lower value) was 0.948 and the normalized growth (S. cerevisiae deletion strains, locus YNL322C, strain KRE1, stronger effect = lower value) was 0.991. For the same compound, the normalized growth (S. cerevisiae deletion strains, locus YNR030W, strain Alg12, stronger effect = lower value) was 0.953, the normalized growth (S. cerevisiae deletion strains, locus YOL006C, strain TOP1, stronger effect = lower value) was 0.935 and the normalized growth (S. cerevisiae deletion strains, locus YPL055C, strain LGE1, stronger effect = lower value) was 0.974. The normalized growth (S. cerevisiae deletion strains, locus YPL241C, strain CIN2, stronger effect = lower value) was 0.942 and the normalized growth (S. cerevisiae deletion strains, locus YPR135W, strain CTF4, stronger effect = lower value) was 0.964.
`CC(=O)c1cc2c(cc1O)OC(C)(C)C=C2` gave a normalized growth [1] of 0.991, a normalized growth (S. cerevisiae deletion strains, locus YBR021W, strain FUR4, stronger effect = lower value) of 1.01 and a normalized growth [2] of 0.983. For the same compound, the normalized growth (S. cerevisiae deletion strains, locus YCL029C, strain bik1, stronger effect = lower value) was 0.993, the normalized growth (S. cerevisiae deletion strains, locus YDL035C, strain GPR1, stronger effect = lower value) was 1 and the normalized growth (S. cerevisiae deletion strains, locus YDL074C, strain BRE1, stronger effect = lower value) was 0.974. The normalized growth [3] was 0.999, the normalized growth [4] was 1.01 and the normalized growth (S. cerevisiae deletion strains, locus YDL185W, strain tfp1, stronger effect = lower value) was 0.993. The normalized growth (S. cerevisiae deletion strains, locus YDL192W, strain arf1, stronger effect = lower value) was 0.976, the normalized growth (S. cerevisiae deletion strains, locus YDR101C, strain arx1, stronger effect = lower value) was 0.891 (active) and the normalized growth (S. cerevisiae deletion strains, locus YDR162C, strain NBP2, stronger effect = lower value) was 1. For the same compound, the normalized growth (S. cerevisiae deletion strains, locus YDR318W, strain mcm21, stronger effect = lower value) was 0.999, the normalized growth (S. cerevisiae deletion strains, locus YDR388W, stronger effect = lower value) was 0.992 and the normalized growth (S. cerevisiae deletion strains, locus YDR502C, strain sam2, stronger effect = lower value) was 1. It also gave a normalized growth (S. cerevisiae deletion strains, locus YER110C, stronger effect = lower value) of 0.979, a normalized growth (S. cerevisiae deletion strains, locus YER155C, strain BEM2, stronger effect = lower value) of 0.975 and a normalized growth (S. cerevisiae deletion strains, locus YER167W, strain BCK2, stronger effect = lower value) of 0.96. It also gave a normalized growth (S. cerevisiae deletion strains, locus YGL078C, strain dbp3, stronger effect = lower value) of 1.03, a normalized growth (S. cerevisiae deletion strains, locus YGL086W, strain mad1, stronger effect = lower value) of 0.972 and a normalized growth (S. cerevisiae deletion strains, locus YGL248W, strain PDE1, stronger effect = lower value) of 0.997. The normalized growth [5] was 1.01, the normalized growth (S. cerevisiae deletion strains, locus YGR135W, strain pre9, stronger effect = lower value) was 1.02 and the normalized growth (S. cerevisiae deletion strains, locus YGR252W, strain gcn5, stronger effect = lower value) was 1.07. The normalized growth (S. cerevisiae deletion strains, locus YHR079C, strain IRE1 (second series), stronger effect = lower value) was 0.988, the normalized growth (S. cerevisiae deletion strains, locus YHR094C, strain hxt1, stronger effect = lower value) was 0.983 and the normalized growth (S. cerevisiae deletion strains, locus YHR129C, strain ARP1, stronger effect = lower value) was 0.991. The normalized growth (S. cerevisiae deletion strains, locus YHR200W, strain rpn10, stronger effect = lower value) was 0.97, the normalized growth (S. cerevisiae deletion strains, locus YIL066C, strain RNR3, stronger effect = lower value) was 0.979 and the normalized growth (S. cerevisiae deletion strains, locus YIL073C, strain SPO22, stronger effect = lower value) was 1.03. For the same compound, the normalized growth (S. cerevisiae deletion strains, locus YIL125W, strain kgd1, stronger effect = lower value) was 0.974, the normalized growth (S. cerevisiae deletion strains, locus YIR030C, strain dcg1, stronger effect = lower value) was 0.982 and the normalized growth (S. cerevisiae deletion strains, locus YJL095W, strain BCK1, stronger effect = lower value) was 1.02. It also gave a normalized growth (S. cerevisiae deletion strains, locus YJL134W, strain LCB3, stronger effect = lower value) of 0.98, a normalized growth (S. cerevisiae deletion strains, locus YJL168C, strain set2, stronger effect = lower value) of 0.991 and a normalized growth (S. cerevisiae deletion strains, locus YJL187C, strain SWE1 (second series), stronger effect = lower value) of 1.03. For the same compound, the normalized growth [6] was 0.935, the normalized growth (S. cerevisiae deletion strains, locus YKL009W, strain mrt4, stronger effect = lower value) was 1.01 and the normalized growth (S. cerevisiae deletion strains, locus YKL068W, stronger effect = lower value) was 0.973. For the same compound, the normalized growth (S. cerevisiae deletion strains, locus YKL085W, strain MDH1 (second series), stronger effect = lower value) was 0.976, the normalized growth (S. cerevisiae deletion strains, locus YKL085W, strain MDH1, stronger effect = lower value) was 0.976 and the normalized growth [7] was 0.991. For the same compound, the normalized growth (S. cerevisiae deletion strains, locus YKR001C, strain vps1, stronger effect = lower value) was 0.968, the normalized growth [8] was 0.952 and the normalized growth (S. cerevisiae deletion strains, locus YLR058C, strain SHM2, stronger effect = lower value) was 0.999. It also gave a normalized growth (S. cerevisiae deletion strains, locus YLR102C, strain apc9, stronger effect = lower value) of 0.981, a normalized growth (S. cerevisiae deletion strains, locus YLR268W, strain sec22, stronger effect = lower value) of 0.99 and a normalized growth (S. cerevisiae deletion strains, locus YLR330W, strain CHS5, stronger effect = lower value) of 0.983. The normalized growth (S. cerevisiae deletion strains, locus YLR371W, strain rom2, stronger effect = lower value) was 0.808 (active), the normalized growth (S. cerevisiae deletion strains, locus YLR418C, strain cdc73, stronger effect = lower value) was 0.964 and the normalized growth (S. cerevisiae deletion strains, locus YML016C, strain PPZ1, stronger effect = lower value) was 0.938. The normalized growth (S. cerevisiae deletion strains, locus YML032C, strain rad52, stronger effect = lower value) was 0.993, the normalized growth (S. cerevisiae deletion strains, locus YML124C, strain tub3, stronger effect = lower value) was 0.965 and the normalized growth (S. cerevisiae deletion strains, locus YMR078C, strain ctf18, stronger effect = lower value) was 0.956. The normalized growth (S. cerevisiae deletion strains, locus YMR223W, strain ubp8, stronger effect = lower value) was 1.01, the normalized growth [9] was 1.15 and the normalized growth (S. cerevisiae deletion strains, locus YNL067W, strain RPL9B, stronger effect = lower value) was 1.01. The normalized growth (S. cerevisiae deletion strains, locus YNL233W, strain BNI4, stronger effect = lower value) was 0.991, the normalized growth (S. cerevisiae deletion strains, locus YNL250W, strain rad50, stronger effect = lower value) was 0.997 and the normalized growth (S. cerevisiae deletion strains, locus YNL271C, strain bni1, stronger effect = lower value) was 0.977. For the same compound, the normalized growth (S. cerevisiae deletion strains, locus YNL298W, strain CLA4, stronger effect = lower value) was 1.01, the normalized growth (S. cerevisiae deletion strains, locus YNL307C, strain MCK1, stronger effect = lower value) was 0.975 and the normalized growth (S. cerevisiae deletion strains, locus YNR052C, strain pop2, stronger effect = lower value) was 1.06. The normalized growth (S. cerevisiae deletion strains, locus YOL012C, strain htz1) was 0.862, the normalized growth (S. cerevisiae deletion strains, locus YOL147C, strain pex11, stronger effect = lower value) was 0.96 and the normalized growth (S. cerevisiae deletion strains, locus YOR061W, strain CKA2, stronger effect = lower value) was 0.982. For the same compound, the normalized growth (S. cerevisiae deletion strains, locus YOR069W, strain VPS5, stronger effect = lower value) was 0.989, the normalized growth (S. cerevisiae deletion strains, locus YOR136W, strain idh2, stronger effect = lower value) was 1.01 and the normalized growth (S. cerevisiae deletion strains, locus YOR144C, strain elg1, stronger effect = lower value) was 0.984. For the same compound, the normalized growth (S. cerevisiae deletion strains, locus YOR184W, strain ser1, stronger effect = lower value) was 0.901, the normalized growth (S. cerevisiae deletion strains, locus YOR316C, strain cot1, stronger effect = lower value) was 0.985 and the normalized growth (S. cerevisiae deletion strains, locus YPR119W, strain clb2, stronger effect = lower value) was 0.982. The normalized growth (S. cerevisiae deletion strains, locus YPR141C, strain kar3, stronger effect = lower value) was 0.962, the normalized growth (S. cerevisiae deletion strains, locus YPR163C, strain tif3, stronger effect = lower value) was 0.993 and the normalized growth (S. cerevisiae deletion strains, locus YPR167C, strain met16, stronger effect = lower value) was 0.993. For the same compound, the normalized growth (S. cerevisiae deletion strains, strain wtn01, stronger effect = lower value) was 0.947 and the normalized growth (S. cerevisiae strains, strain wild type, stronger effect = lower value) was 0.983.
